GPR151 ag: activates the human receptor GPR151; Q8TDV0; PathHunter beta-arrestin GPR151 cells, luminescence; activation, % at 11.2 µM; 1% of 650,000 active; in the data active = activation above about 4.9%;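 note: 0% = median of compound wells and 100% = cells with positive control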
FBW7 act: activators of human E3 ligase FBW7; Q969H0; AlphaScreen FBW7–phospho-cyclin E peptide binding, activator screen; normalized activity (activation), % at 26.1 µM; 0.13% of 650,000 active; in the data active = normalized activity above about 1.9%;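 note: purified mutant Fbw7 with reduced substrate affinity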
Target sequence (Q969H0 whole entry, looked up): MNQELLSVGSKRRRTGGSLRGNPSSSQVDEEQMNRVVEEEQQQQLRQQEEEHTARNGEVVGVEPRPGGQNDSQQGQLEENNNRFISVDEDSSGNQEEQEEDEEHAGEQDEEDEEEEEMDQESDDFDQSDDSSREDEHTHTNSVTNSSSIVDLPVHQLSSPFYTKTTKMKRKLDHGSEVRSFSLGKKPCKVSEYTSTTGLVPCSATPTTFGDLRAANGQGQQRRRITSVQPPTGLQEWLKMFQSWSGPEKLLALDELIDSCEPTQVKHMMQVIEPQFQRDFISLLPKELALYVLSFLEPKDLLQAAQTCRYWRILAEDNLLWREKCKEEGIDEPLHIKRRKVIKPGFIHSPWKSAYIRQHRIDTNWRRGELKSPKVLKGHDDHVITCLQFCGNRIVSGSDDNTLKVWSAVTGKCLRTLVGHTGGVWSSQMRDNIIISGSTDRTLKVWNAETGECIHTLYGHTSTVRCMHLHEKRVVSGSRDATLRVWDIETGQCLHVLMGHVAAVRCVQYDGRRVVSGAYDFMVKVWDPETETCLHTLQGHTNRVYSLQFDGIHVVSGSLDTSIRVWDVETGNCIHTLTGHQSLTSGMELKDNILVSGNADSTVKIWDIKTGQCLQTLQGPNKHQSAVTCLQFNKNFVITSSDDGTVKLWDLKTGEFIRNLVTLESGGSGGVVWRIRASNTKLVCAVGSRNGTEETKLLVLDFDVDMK
TEAD-YAP inh: TEAD-YAP interaction inhibition; HEK-TIYL cells, TEAD-Gal4/YAP UAS-luciferase luminescence; inhibition, % at 9.12 µM; 1.4% of 640,000 active; AID 1259422; in the data active = inhibition above about 32%;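 note: 0% = median of test compound wells and 100% = reference inhibitor wells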
MITF primary: human MITF inhibition, primary screen | O75030 | AlphaScreen MITF homodimerization, bead proximity signal | 0.91% of 650,000 active | inhibition, % at 2.6 µM; in the data active = inhibition above about 50%;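 note: 0% = vehicle wells with protein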
Active calls of the source: *; . = no result shown. An excerpt weighted towards active compounds, which were near 3.5% of everything screened.

SMILES | GPR151 ag | FBW7 act | TEAD-YAP inh | MITF primary
O=C(c1ccc(I)cc1)N1CCCc2ccccc21 | 1 | 0 | 14 | -4
O=[N+]([O-])c1ccc(-n2cccc2C=NCCCO)cc1 | 0 | 1 | 15 | 3
CCO/C=C1/C(=O)N(Cc2ccc3c(c2)OCO3)C(=O)c2ccccc21 | 3 | 0 | -12 | -1
NS(=O)(=O)c1ccc(CNC(=S)NCC2CCCO2)cc1 (centres undefined) | 0 | 0 | -2 | 1
Cc1c(C(=O)Nc2cccc(Cl)c2)nnn1-c1ccccc1F | -2 | 0 | 24 | -2
CCCCCC(O)CCC(=O)NNC1CC(=O)N(c2ccccc2)C1=O (centres undefined) | 1 | 0 | 6 | 7
O=C(NCCc1ccc(O)cc1)c1cc(N2CCN(Cc3ccc4c(c3)OCO4)CC2)nc2ccccc12 | 0 | 0 | 48* | 12
CS(=O)(=O)Nc1cccc(-c2ccnc(Nc3cccc(S(N)(=O)=O)c3)n2)c1 | 4 | 0 | 91* | 7
Cc1ccccc1N=c1scc(-c2ccc3c(c2)NC(=O)CO3)n1Cc1ccco1 | 0 | 0 | 48* | 0
Cc1cc(C)nc(N/N=C/c2sc(N3CCOCC3)nc2-c2ccccc2)n1 | 2 | 0 | 46* | 5
COc1ccc(/C(O)=C2/C(=O)C(=O)N(CCN(C)C)C2c2ccc(OC)cc2)cc1 (centres undefined) | -1 | 0 | -4 | -13
C[C@H](c1ccccc1)n1c(=O)[nH]c2ncc(-c3ccc(C(=O)N4CCN(C)CC4)cc3)nc21 | -2 | 0 | 5 | 1
COc1ccc(-c2cc(NCc3cccc(C(F)(F)F)c3)nc(N)n2)cc1 | 0 | 0 | 3 | 9
Cc1ccccc1OCC(=O)NNC(=O)Nc1ccc(Cl)cc1 | 0 | 1 | 59* | -4
O/N=C(/c1ccc2c(c1)OCO2)N1CCCCC1 | 0 | 0 | -4 | 30
Cc1[nH]c2ccc(Br)c3c2c1CCN1C(=O)OC(C)(C)C31C (centres undefined) | 0 | 0 | -3 | 9
O=C(c1cc([N+](=O)[O-])ccc1Cl)N1CCN(c2cccc(Cl)c2)CC1 | -1 | 0 | 32* | -12
O=C(/C=C/c1ccc([N+](=O)[O-])cc1)Nc1cccc(C(=O)c2ccc(F)cc2)c1 | 2 | 0 | 38* | 6
COc1ccc(S(=O)(=O)N2CCOc3ccccc32)cc1 | 1 | 0 | 49* | 19
CC1=NOC(=O)/C1=C/c1ccc(-c2ccc(C(=O)O)cc2)o1 | 0 | 0 | 7 | 57*
O=C(Nc1ccc(Cl)cc1)Nc1ccc(S(=O)(=O)Nc2ncccn2)cc1 | -1 | 2.5* | -2 | -23
COc1ccc(COC(=O)N/N=C2\C[C@@H](O)[C@@H](O)[C@@H]3[C@@H]4C(=O)N(c5ccc(F)cc5F)C(=O)[C@@H]4CC[C@@H]23)cc1 | 4 | 0 | . | 9
CCc1ccc(NC(=O)CSc2nc3ccccc3c(=O)n2CCc2ccc(OC)c(OC)c2)cc1 | 0 | 0 | -1 | -8
Cc1ccc(C(=O)c2sc3nc(C)ccc3c2N)c(C)c1 | 0 | 0 | 37* | -7
C/C(=N\Nc1nc2ccccc2[nH]1)c1ccccc1Cl | 0 | 0 | 14 | 12
SMILES | GPR151 ag | FBW7 act | TEAD-YAP inh | MITF primary
O=C(Nc1ccccc1)c1ccc(Cl)c(S(=O)(=O)Nc2ccc(I)cc2)c1 | 0 | 0 | 36* | 4
Oc1ccc(/C=N/Nc2nnc3c(n2)[nH]c2ccccc23)c(O)c1 | 0 | -1 | 56* | 19
Clc1ccc(CSc2nn3cnnc3s2)cc1 | -1 | 0 | 53* | 16
Cn1c(=O)cc(OCCCC(=O)Nc2ccc(Cl)cn2)c2ccccc21 | 0 | 0 | 43* | 5
O=C(Nc1ccc(Oc2ccccc2)cc1)c1ccc(F)c(S(=O)(=O)NC2CCCCC2)c1 | -2 | 0 | 58* | 11
CCCSc1nc(N)c(NC(=O)c2ccco2)c(=O)[nH]1 | 1 | 0 | -6 | -10
CCOC(=O)c1[nH]c(C)c(C(=O)Nc2ccccc2C)c1C | -1 | 0 | 44* | -5
CNCCOc1c(C)cc(C)cc1Br | 1 | 0 | 4 | 15
O=C(CNc1cccc2ccccc12)N/N=C/c1cc(Br)ccc1O | 0 | 0 | 34* | 9
N#Cc1c(NC(=S)NC(=O)c2ccccc2F)sc2c1CCCCCC2 | 0 | 0 | 2 | 13
CC1CCN(Cc2cc(COC(C)C)c3cccnc3c2O)CC1 | -3 | -1 | 15 | 85*
CCc1ccc(-c2cc(C(=O)N3CCN(c4ncccn4)CC3)c3ccccc3n2)s1 | 1 | 0 | 33* | -14
COc1ccc(-c2cc(C(=O)N3CCN(c4ccccc4OC)CC3)c3ccccc3n2)cc1 | 1 | 0 | 41* | -12
Cc1ncn(-c2ccc(Nc3nccc(-c4cc(C#N)cc(NC(C)C)c4)n3)cc2)n1 | 1 | 0 | 10 | 13
c1nc(N2CCOCC2)c2sc3nc(N4CCCCC4)c4c(c3c2n1)CCCC4 | 1 | 0 | 1 | -2
COc1ccc(Cn2c(O)c(/C=C3\C=CC=N3)c(=O)[nH]c2=O)cc1 | 1 | 0 | 3 | 18
Cc1ccnc(NC(c2ccc(C(C)C)cc2)c2ccc3cccnc3c2O)c1 (centres undefined) | 0 | 0 | 53* | 4
COc1ccc(CCNc2cc(Nc3cnccn3)nc(N)n2)cc1 | -1 | 0 | 35* | -6
CC(=O)Nc1ccc(Nc2nc(Nc3ccc(N4CCOCC4)cc3)nc3c2ncn3C(C)C)cc1 | 3 | 0 | 22 | 4
COC(=O)C(C)Oc1cc(OC(C)C(=O)OC)c2c3c(c(=O)oc2c1)CCC3 (centres undefined) | 0 | 1 | 44* | -12
Cc1ccc(C(=O)c2cc([N+](=O)[O-])ccc2N2CCOCC2)cc1C | 0 | 0 | 42* | 0
COc1ccc(C(=O)Nn2c(SCC(=O)Nc3ccc(C)cc3)nc3ccccc3c2=O)cc1 | -1 | 0 | 88* | -5
CC(C)N(CCNc1nc(Nc2ccc3ncccc3c2)nc2c1ncn2-c1ccsc1)C(C)C | -2 | 0 | 44* | 10
CCNc1nc(NCCc2ccc(O)cc2)c2ncn(-c3ccsc3)c2n1 | 0 | 0 | 17 | 10
CCOc1ccc(C2NC(C(=O)O)Cc3c2[nH]c2ccccc32)cc1 (centres undefined) | -1 | 0 | -8 | 20
SMILES | GPR151 ag | FBW7 act | TEAD-YAP inh | MITF primary
O=C1CCC(C(=O)N2CCC3(CC2)c2ccccc2[C@@H](NC(=O)c2ccccc2)[C@@H]3O)=NN1 | 1 | 0 | -15 | 5
CCc1ccccc1N(C(C)=O)C1C=CS(=O)(=O)C1 (centres undefined) | 5 | 0 | 0 | 2
CCOC(=O)/C(C(C)=O)=C(\C=C\N(C)C)N(C)C | 1 | 0 | 14 | 1
COc1ccc(Br)cc1/C=N/NC(=O)NC12CC3CC(CC(C3)C1)C2 | -1 | 0 | 6 | -2
O=C(NCc1nc2ccccc2[nH]1)c1ccnc(N2CCOCC2)c1 | -1 | 0 | -1 | 20
COc1cc(OC)cc(C(=O)c2c(N)sc3c2CCC(C)C3)c1 (centres undefined) | 1 | 0 | 54* | -5
NC(C(=O)N1CCC(Nc2ccc3[nH]ncc3c2)CC1)c1ccc(-c2ccccc2)cc1 (centres undefined) | -1 | 0 | 38* | 3
O=C1N[C@@H](Cc2ccc(O)cc2)C(=O)N2CCN(C(=O)OCc3ccccc3)C[C@H]12 | -2 | 0 | -6 | -17
O=C(/C=C/Nc1ccc(I)cc1)c1ccco1 | -1 | 0 | 19 | -8
